# From PubChem BioAssay
# Active and inactive are the calls of the source.
# Experiments:
# [1] = test system: PRMT1 (protein arginine N-methyltransferase 1); test: PRMT1 binders on small-molecule microarrays, primary screen, biochemical, small-molecule microarray, 635 nm fluorescence (AID 1088); details: small-molecule microarray binding, higher = more signal;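 further: binding of Prmt1 protein to compounds spotted on small-molecule microarray slides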
# [2] = yeast growth modulation, basal conditions, primary screen, YJM789 clinical isolate, OD600, 24 h (AID 1089);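 further: growth of clinical yeast isolate S. cerevisiae YJM 789 seeded 1000 cells per well; test concentration not given here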; details: S. cerevisiae YJM789 growth, higher = more signal, called active from +8 up or from −8 down
# [3] = fission yeast growth modulation, primary screen, strain 972, OD600, 24 h, no modulator (AID 1090);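 further: basal condition with compound alone and no growth modifier present; test concentration not given here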; details: S. pombe 972 growth, higher = more signal, called active from +8 up or from −8 down
# [4] = S. cerevisiae growth modulation with rapamycin, primary screen, strain BY4716, OD600, 96 h (AID 1091); details: higher = more signal, called active from +8 up or from −8 down; further: test concentration not given here
# [5] = target: Torsin-1A-interacting protein 2 (Homo sapiens) (UniProt Q8NFQ8); test: LULL1 binders on small-molecule microarray, primary screen, cell lysate, human LULL1 lysate, 635/667 nm fluorescence (AID 1092); details: hLULL1 lysate binding, 635 nm fluorescence, higher = more signal;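 further: probe is lysate of COS7 cells overexpressing human LULL1; score merges per-feature 667 nm fluorescence with signal-to-noise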
# [6] = E. coli growth modulation, two-sided OD650, primary screen, E. coli filamentation project, strain DRC41, 24 h (AID 1093); details: OD650, 24 h, higher = more signal, called active from +8 up or from −8 down;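 further: MC1000 strain lacking acrAB efflux and sulA so SOS filamentation is blocked; test concentration not given here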
# [7] = small-molecule microarray binders of probe aLefty2, primary screen, biochemical, biotinylated probe, 635/667 nm fluorescence (AID 1094); details: higher = more signal;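 further: score merges spot fluorescence near 667 nm with spot signal-to-noise ratio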
# [8] = test system: Noggin (protein binding on small-molecule microarray); test: Noggin binders on small-molecule microarray, primary screen, biochemical, 635/667 nm fluorescence (AID 1095); details: 635 nm fluorescence, higher = more signal;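 further: score merges 667 nm feature fluorescence with signal to noise over triplicate slides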
# [9] = target: Neurogenic locus notch homolog protein 3 (Homo sapiens) (UniProt Q9UM47); test: NOTCH3 binders on small-molecule microarray, primary screen, biochemical, 635/667 nm fluorescence (AID 1096); details: NOTCH3 binding, 635 nm fluorescence, higher = more signal
# [10] = small-molecule microarray binders of probe aEGFR, primary screen, biochemical, biotinylated probe, 635/667 nm fluorescence (AID 1097); details: higher = more signal;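 further: probe is a biotinylated anti-EGFR antibody binding compounds printed on slides; score combines fluorescence near 667 nm and signal to noise of each spot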
# [11] = test system: Plasmodium falciparum Sir2 (PF13_0152, Sir2A); test: pfSir2 binders on small-molecule microarrays, primary screen, biochemical, small-molecule microarray, 635 nm fluorescence (AID 1098); details: small-molecule microarray binding, fluorescence 635 nm; higher = more signal;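 further: score merges spot fluorescence intensity with its signal-to-noise ratio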
# [12] = small-molecule microarray binders of probe aDKK1, primary screen, biochemical, biotinylated probe, 635/667 nm fluorescence (AID 1099); details: higher = more signal;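 further: score merges 667nm spot fluorescence with signal to noise across triplicate slides; reference of the scale not given here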
# [13] = small-molecule microarray binders of probe aCHRDL2, primary screen, biochemical, biotinylated probe, 635/667 nm fluorescence (AID 1100); details: higher = more signal
# [14] = splicing luciferase reporter signal modulators, primary screen, spliceosome inhibition project, cell-based, HEK293, splice +/- reporter (AID 1101); details: luminescence, 24 h, higher = more signal, called active from +8 up or from −8 down;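 further: HEK293 cells carrying a splicing-competent luciferase reporter gene; test concentration not given here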
# [15] = target: Fibroblast growth factor 10 (Homo sapiens) (UniProt O15520); test: FGF10 binders on small-molecule microarrays, primary screen, biochemical, small-molecule microarray, 635 nm fluorescence (AID 1102); details: FGF10 binding, fluorescence 635 nm, higher = more signal
# [16] = test system: glycogen synthase kinase-3 (GSK3A per assay name; protocol says GSK3B); test: GSK3 binders on small-molecule microarrays, primary screen, biochemical, small-molecule microarray, 635 nm fluorescence, GSK3A (AID 1103); details: small-molecule microarray binding, fluorescence 635 nm; higher = more signal; further: the record names both GSK3A and GSK3B
# [17] = target: Epidermal growth factor receptor (Homo sapiens) (UniProt P00533); test: EGFR binders on small-molecule microarrays, primary screen, biochemical, small-molecule microarray, 635 nm fluorescence (AID 1104); details: EGFR binding, higher = more signal;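 further: score merges 667 nm emission intensity with spot signal to noise over triplicate slides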
# [18] = target: Follistatin-related protein 3 (Homo sapiens) (UniProt O95633); test: FSTL3 binders on small-molecule microarrays, primary screen, biochemical, small-molecule microarray, 635 nm fluorescence (AID 1105); details: FSTL3 binding, higher = more signal;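 further: score merges emission near 667 nm and signal to noise per printed spot across three slides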
# [19] = target: Dickkopf-related protein 1 (Homo sapiens) (UniProt O94907); test: DKK1 binders on small-molecule microarrays, primary screen, biochemical, small-molecule microarray, 635 nm fluorescence scan (AID 1106); details: DKK1 binding, higher = more signal;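 further: score merges emission near 667 nm with signal to noise over three replicate slides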
# [20] = test system: Inhibin beta A chain (activin A); test: INHBA (activin A) binders on microarrays, primary screen, biochemical, small-molecule microarray, 635 nm fluorescence scan (AID 1107); details: small-molecule microarray binding, higher = more signal;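 further: mouse activin A protein probed at 4.33 µg/mL on printed slides; score merges bound-protein fluorescence near 667 nm with spot signal-to-noise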
# Chain of Torsin-1A-interacting protein 2 (Homo sapiens) (Q8NFQ8 whole entry, looked up): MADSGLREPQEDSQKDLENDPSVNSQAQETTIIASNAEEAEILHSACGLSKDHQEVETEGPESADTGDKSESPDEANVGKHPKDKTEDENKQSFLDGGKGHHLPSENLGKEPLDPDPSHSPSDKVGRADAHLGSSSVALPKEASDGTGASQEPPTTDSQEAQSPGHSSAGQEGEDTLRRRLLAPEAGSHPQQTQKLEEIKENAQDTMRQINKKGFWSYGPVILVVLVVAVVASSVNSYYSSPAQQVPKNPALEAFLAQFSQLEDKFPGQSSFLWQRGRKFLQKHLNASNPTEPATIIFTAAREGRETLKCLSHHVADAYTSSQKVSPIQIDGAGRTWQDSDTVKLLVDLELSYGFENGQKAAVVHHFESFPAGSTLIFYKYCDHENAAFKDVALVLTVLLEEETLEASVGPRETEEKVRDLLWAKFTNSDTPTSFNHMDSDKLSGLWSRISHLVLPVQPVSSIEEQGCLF
# Chain of Dickkopf-related protein 1 (Homo sapiens) (O94907 whole entry, looked up): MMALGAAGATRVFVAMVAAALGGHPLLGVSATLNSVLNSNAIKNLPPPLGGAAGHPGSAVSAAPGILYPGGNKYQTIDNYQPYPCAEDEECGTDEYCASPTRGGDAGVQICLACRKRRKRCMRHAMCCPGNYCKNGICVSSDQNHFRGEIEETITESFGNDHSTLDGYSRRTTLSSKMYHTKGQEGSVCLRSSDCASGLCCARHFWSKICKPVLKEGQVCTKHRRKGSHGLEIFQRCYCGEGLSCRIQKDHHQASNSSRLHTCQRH
# Chain of Fibroblast growth factor 10 (Homo sapiens) (O15520 whole entry, looked up): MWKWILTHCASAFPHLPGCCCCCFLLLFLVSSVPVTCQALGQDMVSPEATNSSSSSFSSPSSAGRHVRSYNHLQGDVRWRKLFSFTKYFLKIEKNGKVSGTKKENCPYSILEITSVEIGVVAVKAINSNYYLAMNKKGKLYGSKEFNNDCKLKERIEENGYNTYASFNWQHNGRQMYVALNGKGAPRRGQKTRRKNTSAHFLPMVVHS
# Chain of Follistatin-related protein 3 (Homo sapiens) (O95633 whole entry, looked up): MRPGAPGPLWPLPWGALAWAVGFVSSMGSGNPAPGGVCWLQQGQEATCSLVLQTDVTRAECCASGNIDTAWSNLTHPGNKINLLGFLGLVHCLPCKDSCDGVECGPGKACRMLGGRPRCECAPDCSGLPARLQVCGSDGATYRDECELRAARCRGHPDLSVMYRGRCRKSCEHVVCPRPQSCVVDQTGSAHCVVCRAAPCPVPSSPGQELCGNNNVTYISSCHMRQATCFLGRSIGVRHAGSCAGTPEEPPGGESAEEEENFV
# Chain of Epidermal growth factor receptor (Homo sapiens) (P00533 whole entry, looked up): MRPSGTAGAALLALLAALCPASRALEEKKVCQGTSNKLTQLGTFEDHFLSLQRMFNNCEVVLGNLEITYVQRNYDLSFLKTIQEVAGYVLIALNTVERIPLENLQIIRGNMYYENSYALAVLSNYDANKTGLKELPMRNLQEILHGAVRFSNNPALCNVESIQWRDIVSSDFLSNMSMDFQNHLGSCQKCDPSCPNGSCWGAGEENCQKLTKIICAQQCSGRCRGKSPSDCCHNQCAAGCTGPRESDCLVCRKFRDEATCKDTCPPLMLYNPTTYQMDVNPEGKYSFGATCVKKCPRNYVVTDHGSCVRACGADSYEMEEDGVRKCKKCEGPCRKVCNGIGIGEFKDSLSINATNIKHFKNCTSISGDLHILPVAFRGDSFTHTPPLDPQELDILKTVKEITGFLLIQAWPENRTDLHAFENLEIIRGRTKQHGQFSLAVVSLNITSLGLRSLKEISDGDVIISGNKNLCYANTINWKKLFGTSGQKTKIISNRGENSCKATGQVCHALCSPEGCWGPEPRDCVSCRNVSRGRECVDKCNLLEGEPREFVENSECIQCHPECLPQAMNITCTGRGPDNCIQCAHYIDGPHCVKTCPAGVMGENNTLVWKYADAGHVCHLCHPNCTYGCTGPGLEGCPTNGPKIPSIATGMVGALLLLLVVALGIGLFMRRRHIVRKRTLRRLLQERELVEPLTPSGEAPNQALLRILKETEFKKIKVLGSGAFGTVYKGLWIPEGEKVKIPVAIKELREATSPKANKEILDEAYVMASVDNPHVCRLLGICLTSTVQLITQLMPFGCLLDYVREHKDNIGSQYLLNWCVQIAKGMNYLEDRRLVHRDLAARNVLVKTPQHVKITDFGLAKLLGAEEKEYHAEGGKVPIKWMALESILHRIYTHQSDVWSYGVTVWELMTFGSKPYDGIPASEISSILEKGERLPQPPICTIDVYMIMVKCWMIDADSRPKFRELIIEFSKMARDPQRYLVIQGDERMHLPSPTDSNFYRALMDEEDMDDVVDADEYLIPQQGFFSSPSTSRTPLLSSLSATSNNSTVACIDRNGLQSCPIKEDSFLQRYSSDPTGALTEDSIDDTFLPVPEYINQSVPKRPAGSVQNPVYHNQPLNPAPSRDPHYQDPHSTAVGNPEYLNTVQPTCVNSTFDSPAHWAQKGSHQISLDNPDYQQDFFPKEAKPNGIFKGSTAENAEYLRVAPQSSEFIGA
# Chain of Neurogenic locus notch homolog protein 3 (Homo sapiens) (Q9UM47 whole entry, looked up): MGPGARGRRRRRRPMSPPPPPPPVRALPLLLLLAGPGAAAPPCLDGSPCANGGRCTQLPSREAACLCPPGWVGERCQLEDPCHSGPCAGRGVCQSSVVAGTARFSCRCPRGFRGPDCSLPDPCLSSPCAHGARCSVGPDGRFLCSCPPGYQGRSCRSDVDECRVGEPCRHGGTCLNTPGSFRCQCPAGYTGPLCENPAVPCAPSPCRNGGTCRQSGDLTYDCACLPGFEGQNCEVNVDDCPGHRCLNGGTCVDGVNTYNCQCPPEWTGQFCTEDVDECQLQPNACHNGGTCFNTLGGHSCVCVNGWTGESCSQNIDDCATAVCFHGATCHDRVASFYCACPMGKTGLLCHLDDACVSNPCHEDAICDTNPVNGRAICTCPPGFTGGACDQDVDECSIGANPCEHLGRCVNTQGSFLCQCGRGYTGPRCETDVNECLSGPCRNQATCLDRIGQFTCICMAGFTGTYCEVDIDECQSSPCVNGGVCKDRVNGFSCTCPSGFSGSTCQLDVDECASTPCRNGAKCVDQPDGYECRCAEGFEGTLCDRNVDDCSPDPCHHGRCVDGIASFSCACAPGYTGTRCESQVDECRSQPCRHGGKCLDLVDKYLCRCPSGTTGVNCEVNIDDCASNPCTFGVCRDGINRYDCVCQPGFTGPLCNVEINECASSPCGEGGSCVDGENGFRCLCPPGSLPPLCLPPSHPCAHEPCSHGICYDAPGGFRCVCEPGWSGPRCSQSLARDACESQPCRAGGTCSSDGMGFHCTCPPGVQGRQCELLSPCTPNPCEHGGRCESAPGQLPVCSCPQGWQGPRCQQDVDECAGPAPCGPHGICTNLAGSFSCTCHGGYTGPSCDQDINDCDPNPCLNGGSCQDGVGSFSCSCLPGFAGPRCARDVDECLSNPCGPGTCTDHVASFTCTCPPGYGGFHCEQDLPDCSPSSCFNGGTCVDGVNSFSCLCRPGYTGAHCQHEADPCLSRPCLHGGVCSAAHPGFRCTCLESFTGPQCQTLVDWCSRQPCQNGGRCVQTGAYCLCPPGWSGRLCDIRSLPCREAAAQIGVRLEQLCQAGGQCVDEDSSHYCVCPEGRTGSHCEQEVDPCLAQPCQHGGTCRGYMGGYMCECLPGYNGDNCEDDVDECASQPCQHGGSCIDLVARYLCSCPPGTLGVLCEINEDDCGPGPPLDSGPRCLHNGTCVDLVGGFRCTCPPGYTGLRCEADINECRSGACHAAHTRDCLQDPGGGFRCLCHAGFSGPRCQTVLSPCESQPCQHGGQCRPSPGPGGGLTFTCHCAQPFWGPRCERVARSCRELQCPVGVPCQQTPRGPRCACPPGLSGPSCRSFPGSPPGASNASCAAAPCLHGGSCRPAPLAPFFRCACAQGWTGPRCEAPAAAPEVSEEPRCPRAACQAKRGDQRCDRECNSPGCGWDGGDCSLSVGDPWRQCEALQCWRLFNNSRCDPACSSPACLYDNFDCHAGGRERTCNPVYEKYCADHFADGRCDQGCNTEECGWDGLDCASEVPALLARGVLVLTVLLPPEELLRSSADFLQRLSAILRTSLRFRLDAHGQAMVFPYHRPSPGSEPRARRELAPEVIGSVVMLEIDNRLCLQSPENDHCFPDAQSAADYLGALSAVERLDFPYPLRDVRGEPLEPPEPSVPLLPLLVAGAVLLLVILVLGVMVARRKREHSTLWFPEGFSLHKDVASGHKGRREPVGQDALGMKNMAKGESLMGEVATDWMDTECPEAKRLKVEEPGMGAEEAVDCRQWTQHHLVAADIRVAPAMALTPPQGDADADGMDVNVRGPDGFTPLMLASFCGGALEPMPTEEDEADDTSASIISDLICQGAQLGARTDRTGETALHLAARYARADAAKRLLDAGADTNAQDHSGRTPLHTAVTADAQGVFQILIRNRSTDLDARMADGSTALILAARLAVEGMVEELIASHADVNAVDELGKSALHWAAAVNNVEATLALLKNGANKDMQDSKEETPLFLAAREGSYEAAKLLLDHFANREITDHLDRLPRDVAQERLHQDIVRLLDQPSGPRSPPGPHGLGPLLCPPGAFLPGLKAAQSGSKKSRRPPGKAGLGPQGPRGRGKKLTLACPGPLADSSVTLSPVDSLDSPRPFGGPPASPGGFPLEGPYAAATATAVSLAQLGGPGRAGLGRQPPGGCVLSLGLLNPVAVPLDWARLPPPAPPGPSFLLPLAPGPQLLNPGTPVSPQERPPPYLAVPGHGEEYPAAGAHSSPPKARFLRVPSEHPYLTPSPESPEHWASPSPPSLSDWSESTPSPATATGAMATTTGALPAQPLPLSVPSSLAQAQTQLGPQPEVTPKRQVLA
Compound,composite z-score [1],z-score [2],z-score [3],z-score [4],composite z-score [5],z-score [6],composite z-score [7],composite z-score [8],composite z-score [9],composite z-score [10],composite z-score [11],composite z-score [12],composite z-score [13],z-score [14],composite z-score [15],composite z-score [16],composite z-score [17],composite z-score [18],composite z-score [19],composite z-score [20]
CC(=O)NCCCC[C@@H]1NC(=O)[C@@H]2C[C@H](C(=O)NCCCCCCN)[C@H](c3cccc(OCCO)c3)N2C1=O,0.858,0.119 (inactive),-0.646 (inactive),-0.831 (inactive),2.3,-0.314 (inactive),-0.0554,0.271,-0.239,-0.175,1.04,0.504,0.61,0.248 (inactive),0.906,0.132,-0.556,-0.309,-0.733,0.288
COc1ccc([Si](C)(C)[C@@H]2[C@@H](CCn3cc([C@H](O)c4ccccc4)nn3)O[C@]3(C(=O)N(Cc4cccc(N5C(=O)c6cccc7cccc5c67)c4)c4ccccc43)[C@H]2C)cc1,0.645,0.738 (inactive),1.21 (inactive),2.54 (inactive),0.98,-0.143 (inactive),-0.139,-0.319,-0.048,-0.182,-0.225,-0.0463,0.575,1.41 (inactive),-0.365,-0.83,-1.32,-0.607,-1.02,-0.317
CN1C(=O)C2C=CC(C(O)c3ccc(I)cc3)N(Nc3ccccc3)C2C1=O (stereo not given),1.27,-0.228 (inactive),-0.504 (inactive),0.768 (inactive),2.99,-1.78 (inactive),0.107,-0.111,1.09,0.0778,1.23,0.158,0.926,0.623 (inactive),1.16,0.995,0.271,1.31,-0.158,0.966
COC(=O)[C@@]1(Cc2ccc(OC)cc2)[C@H]2c3cc(C(=O)N4CCCC4)n(Cc4ccc(S(C)(=O)=O)cc4)c3C[C@H]2CN1C(=O)c1ccccc1,-0.42,-0.288 (inactive),0.868 (inactive),1.16 (inactive),3,-0.247 (inactive),0.205,0.419,1.02,0.297,0.645,0.807,1.29,0.699 (inactive),0.508,0.401,0.348,-0.0139,-0.802,0.881
O=C1NC(=O)C2C1C=CC(C(O)c1ccccn1)N2Nc1ccc(Cl)cc1Cl (stereo not given),0.195,-1.09 (inactive),0.154 (inactive),-0.458 (inactive),3.35,-0.402 (inactive),0.091,-0.291,0.259,-0.0271,0.827,0.315,0.717,1.54 (inactive),0.0551,-0.0767,0.107,-0.196,-0.35,0.386
